Molecules are shown by their SMILES. Activity calls are given as the source filed them. Rule for the calls: active = hit-call score of the fitted dose curve at least 0.9, where 1 is the maximum; inactive = score below 0.9.

In PubChem BioAssay (EPA / NIEHS) one finds outcome and AC50 data, which are given here for 8 compounds.

Read-out in assay [1]: Low-density lipoprotein receptor (LDLR), LDLR (gene 3949)
Description: BSK_CASM3C_LDLR: BioMAP Diversity Plus: CASM3C Assay for Low-density lipoprotein receptor (LDLR) Biomarker Activity (AID 2283045).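 Note: LDLR protein level on the cell surface quantified by ELISA.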 The settings on record: primary human coronary artery smooth muscle cells; actives raise or lower the signal.

Read-out in assay [2]: Monocyte Chemoattractant Protein-1 (MCP1), CCL2 (gene 6347)
Description: BSK_CASM3C_MCP1: BioMAP Diversity Plus: CASM3C Assay for Monocyte Chemoattractant Protein-1 (MCP1) Biomarker Activity (AID 2283046).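 Note: MCP-1 level quantified by ELISA 24 h after dosing.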 The settings on record: primary human coronary artery smooth muscle cells; actives raise or lower the signal.

The nature of assay [3]: BSK_CASM3C_Proliferation: Cell Proliferation Assessment in the BioMAP Diversity Plus: CASM3C Assay (AID 2283047).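 Note: sulforhodamine B total protein stain as relative cell number at 560 nm; sub-confluent cells exposed 48 h before staining; fitted both ways against DMSO so gain or loss of cell number.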 To be noted: primary human coronary artery smooth muscle cells.
Read-out in assay [4]: Monokine induced gamma interferon (MIG), CXCL9 (gene 4283)
Description: BSK_CASM3C_MIG: BioMAP Diversity Plus: CASM3C Assay for Monokine induced gamma interferon (MIG) Biomarker Activity (AID 2283048).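 Note: MIG protein level measured by ELISA.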 To be noted: primary human coronary artery smooth muscle cells; actives raise or lower the signal.

Read-out in assay [5]: serum amyloid A (SAA), SAA1 (gene 6288)
Kind of assay: BSK_CASM3C_SAA: BioMAP Diversity Plus: CASM3C Assay for serum amyloid A (SAA) Biomarker Activity (AID 2283049).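 Note: SAA protein level quantified by ELISA.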 To be noted: primary human coronary artery smooth muscle cells; actives raise or lower the signal.

The nature of assay [6]: BSK_CASM3C_SRB: Viability Assessment in the BioMAP Diversity Plus: CASM3C Assay (AID 2283050).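 Note: cells exposed to compound for 24 h.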 The settings on record: primary human coronary artery smooth muscle cells.
Read-out in assay [7]: Thrombomodulin, THBD (gene 7056)
Kind of assay: BSK_CASM3C_Thrombomodulin: BioMAP Diversity Plus: CASM3C Assay for Thrombomodulin Biomarker Activity (AID 2283051).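 Note: thrombomodulin protein level measured by ELISA 24 h after dosing.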 To be noted: primary human coronary artery smooth muscle cells; actives raise or lower the signal.

Read-out in assay [8]: Tissue Factor, F3 (gene 2152)
Kind of assay: BSK_CASM3C_TissueFactor: BioMAP Diversity Plus: CASM3C Assay for Tissue Factor Biomarker Activity (AID 2283052).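 Note: cell surface tissue factor protein level read by ELISA.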 The settings on record: primary human coronary artery smooth muscle cells; actives raise or lower the signal.

Read-out in assay [9]: Interferon-gamma inducible Protein 10 (IP10), CXCL10 (gene 3627)
Kind of assay: BSK_hDFCGF_IP10: BioMAP Diversity Plus: hDFCGF Assay for Interferon-gamma inducible Protein 10 (IP10) Biomarker Activity (AID 2283053). The settings on record: primary human foreskin fibroblasts; actives raise or lower the signal. In short, it runs like this: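 Primary human foreskin fibroblasts exposed to chemicals for 24 h. IP-10 measured by ELISA; changes fitted bidirectionally against DMSO baseline.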

Read-out in assay [10]: Urokinase-type plasminogen activator receptor (uPAR), PLAUR (gene 5329)
Description: BSK_CASM3C_uPAR: BioMAP Diversity Plus: CASM3C Assay for Urokinase-type plasminogen activator receptor (uPAR) Biomarker Activity (AID 2283054).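 Note: cell-surface uPAR protein level quantified by ELISA.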 To be noted: primary human coronary artery smooth muscle cells; actives raise or lower the signal.

Read-out in assay [11]: Vascular cell adhesion molecule 1 (VCAM1), VCAM1 (gene 7412)
Description: BSK_CASM3C_VCAM1: BioMAP Diversity Plus: CASM3C Assay for Vascular cell adhesion molecule 1 (VCAM1) Biomarker Activity (AID 2283055).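 Note: VCAM-1 protein level quantified by ELISA on the cells.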 The settings on record: primary human coronary artery smooth muscle cells; actives raise or lower the signal.

Read-out in assay [12]: Collagen III, COL3A1 (gene 1281)
Description: BSK_hDFCGF_CollagenIII: BioMAP Diversity Plus: hDFCGF Assay for Collagen III Biomarker Activity (AID 2283056). To be noted: primary human foreskin fibroblasts; actives raise or lower the signal. The essentials: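 ELISA readout of Collagen III in human dermal (foreskin) fibroblasts, taken 24 h post-treatment. Gain or loss relative to DMSO vehicle fitted in both directions.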

Read-out in assay [13]: Epidermal growth factor receptor (EGFR), EGFR (gene 1956)
Description: BSK_hDFCGF_EGFR: BioMAP Diversity Plus: hDFCGF Assay for Epidermal growth factor receptor (EGFR) Biomarker Activity (AID 2283057). The settings on record: primary human foreskin fibroblasts; actives raise or lower the signal. In short, it runs like this:
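Primary human foreskin fibroblasts (hDFCGF system), sampled 24 h after dosing; EGFR quantified by ELISA. Bidirectional fit relative to DMSO baseline; SRB total-protein staining in parallel cultures for cytotoxicity.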

Read-out in assay [14]: Interleukin-8 (IL8), CXCL8 (gene 3576)
Kind of assay: BSK_hDFCGF_IL8: BioMAP Diversity Plus: hDFCGF Assay for Interleukin-8 (IL8) Biomarker Activity (AID 2283058). The settings on record: primary human foreskin fibroblasts; actives raise or lower the signal. The essentials:
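IL-8 levels read by ELISA at 24 hours after dosing human skin fibroblast cultures. Parallel SRB staining assessed overt cytotoxicity, and gain or loss of signal was fitted against DMSO control.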

Assay [15] in a line: BSK_hDFCGF_Proliferation: Cell Proliferation Assessment in the BioMAP Diversity Plus: hDFCGF Assay (AID 2283059).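 Note: curves fitted for both rise and fall of signal versus DMSO baseline.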 The settings on record: primary human foreskin fibroblasts. The essentials:
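This proliferation readout used SRB total-protein staining of human foreskin fibroblasts […], normalized to DMSO with bidirectional curve fitting.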

Read-out in assay [16]: Macrophage colony-stimulating factor (MCSF), CSF1 (gene 1435)
Kind of assay: BSK_hDFCGF_MCSF: BioMAP Diversity Plus: hDFCGF Assay for Macrophage colony-stimulating factor (MCSF) Biomarker Activity (AID 2283060). To be noted: primary human foreskin fibroblasts; actives raise or lower the signal. The essentials: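 M-CSF levels read by ELISA at 24 h post-dosing in human skin fibroblasts. Parallel cultures stained with SRB assessed cytotoxicity at the same time point; response fitted in both directions against the DMSO baseline.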

The nature of assay [17]: BSK_hDFCGF_SRB: Viability Assessment in the BioMAP Diversity Plus: hDFCGF Assay (AID 2283061).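 Note: cells exposed to compound for 24 h before the read.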 To be noted: primary human foreskin fibroblasts. The essentials:
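Viability was read as total protein: after 10% TCA fixation, wells were stained with 0.1% sulforhodamine B and read at 560 nm. Primary human foreskin fibroblasts were dosed for 24 h, with bidirectional fitting versus DMSO.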

Read-out in assay [18]: TIMP metallopeptidase inhibitor 1 (TIMP1), TIMP1 (gene 7076)
Description: BSK_hDFCGF_TIMP1: BioMAP Diversity Plus: hDFCGF Assay for TIMP metallopeptidase inhibitor 1 (TIMP1) Biomarker Activity (AID 2283062). The settings on record: primary human foreskin fibroblasts; actives raise or lower the signal. In short, it runs like this:
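TIMP-1 measured by ELISA 24 h after chemical dosing of primary human skin fibroblasts, with gain or loss fitted relative to DMSO. Parallel SRB staining (560 nm) monitored overt cytotoxicity.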

Read-out in assay [19]: Monokine induced gamma interferon (MIG), CXCL9 (gene 4283)
Description: BSK_hDFCGF_MIG: BioMAP Diversity Plus: hDFCGF Assay for Monokine induced gamma interferon (MIG) Biomarker Activity (AID 2283063). The settings on record: primary human foreskin fibroblasts; actives raise or lower the signal. The essentials: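 Human primary foreskin fibroblasts in the hDFCGF system, exposed to test chemical for 24 h; MIG measured by ELISA. Bidirectional curve fitting against DMSO negative control as activity baseline.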

Read-out in assay [20]: Matrix Metallopeptidase 1 (MMP1), MMP1 (gene 4312)
Kind of assay: BSK_hDFCGF_MMP1: BioMAP Diversity Plus: hDFCGF Assay for Matrix Metallopeptidase 1 (MMP1) Biomarker Activity (AID 2283064). The settings on record: primary human foreskin fibroblasts; actives raise or lower the signal. In short, it runs like this:
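hDFCGF primary fibroblasts (human foreskin); chemical added; 24 h; MMP1 by ELISA; bidirectional fit vs DMSO.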

Turning to `S=c1[nH]c2ccccc2s1`, the outcome in assay [1], in assay [2], in assay [3], in assay [4], in [5] and in assay [6] was inactive. Further, the outcome in assay [8], in assay [9], in [10], in [11], in [13] and in [14] was inactive. The outcome in [15], in [16], in assay [17], in assay [18], in assay [19] and in assay [20] was inactive. Also, the AC50 in assay [7] was 8.08 µM (active); in assay [12], 6.58 µM (active).

As for `CSc1ccc(Oc2ccc(S(N)(=O)=O)cc2CN(C)C)cc1C`, the result in [1], in [2], in assay [4], in [5], in [6] and in assay [7] was inactive. Besides, the result in assay [8], in [9], in assay [10], in assay [11], in assay [12] and in assay [13] was inactive. Also, the outcome in [14], in assay [16], in [17], in assay [18], in assay [19] and in assay [20] was inactive. The AC50 in assay [3] and in assay [15] was 20 µM (active) throughout.

For `O=C(O)c1cccnc1`, the outcome in assay [1], in assay [2], in assay [3], in [4], in assay [5] and in assay [6] was inactive. The outcome in assay [7], in [8], in [9], in assay [10], in assay [11] and in [12] was inactive. The outcome in assay [13], in assay [14], in [15], in [16], in [17] and in assay [18] was inactive. For the same compound, the result in [19] and in [20] was inactive.

As for `Cc1c(C)c2c(c(C)c1O)CCC(C)(COc1ccc(CC3SC(=O)NC3=O)cc1)O2` (centres undefined), the result in assay [1], in assay [2], in assay [4], in [5], in [6] and in assay [8] was inactive. In addition, the result in assay [10] and in assay [11] was inactive. The AC50 in assay [3] is 6.88 µM (active); in assay [7] it was 5.08 µM (active); in assay [9], 9.98 µM (active); in assay [12], 12 µM (active); in [13] it was 8.04 µM (active); in assay [14], 27.8 µM (active). Further, the concentration at half-maximal activity (AC50) in [15] was 6.8 µM (active); in assay [16], 11.7 µM (active); in assay [17] it was 19.2 µM (active); in [19], 20 µM (active); in [20], 24.8 µM (active).

As to `Cc1occc(=O)c1O`, the result in [1], in assay [2], in [3], in [4], in assay [5] and in [6] was inactive. Further, the result in assay [7], in [8], in [9], in assay [10], in assay [11] and in [12] was inactive. For the same compound, the result in assay [13], in assay [14], in [15], in assay [16], in assay [17] and in assay [18] was inactive. The outcome in assay [19] and in assay [20] was inactive.

With `c1ccc2occc2c1`, the result in assay [1], in assay [2], in [3], in assay [4], in [5] and in assay [6] was inactive. The result in [7], in assay [8], in [9], in assay [10], in assay [11] and in [12] was inactive. Moreover, the outcome in assay [13], in assay [14], in assay [15], in [16], in assay [17] and in [18] was inactive. In addition, the outcome in [19] and in [20] was inactive.

On to `O=NO`, for which the outcome in assay [1], in [2], in assay [3], in [4], in [5] and in assay [6] was inactive. Further, the outcome in [7], in [8], in [9], in assay [10], in assay [11] and in assay [12] was inactive. Besides, the outcome in assay [13], in assay [14], in assay [15], in assay [16], in [17] and in assay [18] was inactive. For the same compound, the result in assay [19] and in assay [20] was inactive.

For `Cn1cnc2c1c(=O)[nH]c(=O)n2C`, the result in assay [1], in [2], in assay [3], in [4], in assay [5] and in assay [6] was inactive. Moreover, the outcome in assay [7], in [8], in assay [9], in assay [10], in assay [11] and in assay [12] was inactive. The result in assay [13], in [14], in assay [15], in [16], in [17] and in [18] was inactive. In addition, the result in [19] and in [20] was inactive.

Usually AC50 stands for the midpoint of the concentration-response curve, whichever way the signal moves.
